Source: PubChem
In the library only some 3.4% were active in any assay of this set; here they are far more common.
HGIII-sPLA2 inh: Blocks human group III sPLA2 activity; QFRET BODIPY PC-A2 liposome hydrolysis, fluorescence; inhibition, % at 12.2 µM; 0.56% of 370,000 active;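 active = inhibition above mean plus 3 SD of compounds lying within the high and low control bounds, cut at about 19% in these data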
proKLK7 act: activates the human kallikrein-7 zymogen. P49862. purified proKLK7, EDANS-DABCYL substrate fluorescence; 100% is mature enzyme control, 0% vehicle. activation, % at 7 µM. 0.9% of 370,000 active;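 active = activation above the mean of all tested compounds plus 3 SD, computed per campaign excluding outliers beyond control limits, cut at about 13% in these data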
PLC-beta3 inh: blocks human PLC-beta3 enzyme activity; inhibition, % at 12.2 µM; Q01970; 0.18% of 370,000 active; Purified PLC-beta3, fluorogenic substrate, fluorescence; in the data active = inhibition above about 11%
ADAM10 inh: inhibitors of human ADAM10; O14672; recombinant ADAM10, EDANS/DABCYL FRET peptide cleavage, 3 h; inhibition, % at 7 µM; 0.62% of 370,000 active; AID 720582;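 active = inhibition above a per-campaign cutoff equal to the mean of compounds falling between control-based bounds plus 3 SD, cut at about 20% in these data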
ADAM17 inh: ADAM17 inhibition, QFRET primary screen. recombinant ADAM17, EDANS/DABCYL FRET peptide cleavage. 0.83% of 370,000 active. inhibition, % at 6.95 µM. AID 720648. P78536;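 active = inhibition above the mean of compounds lying between control limits plus 3 SD, set per campaign, cut at about 8.5% in these data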
PLCg1 inh: PLC-gamma1 (human) inhibition, primary screen; AID 720700; 0.84% of 370,000 active; inhibition, % at 12.2 µM; purified PLC-gamma1, fluorogenic substrate, fluorescence; P19174
PLCgamma1 ctr: counter-screen for PLC-beta3 inhibitors: inhibitors of human PLC-gamma1 | shares compounds with PLCg1 inh | purified PLC-gamma1, fluorogenic substrate, fluorescence | inhibition, % at 12.3 µM | 3.1% of 3,300 active | AID 743258
PLCbeta3 conf: confirmation of human PLC-beta3 inhibitors. AID 743261. 1% of 3,300 active. purified PLC-beta3, fluorogenic substrate fluorescence. shares compounds with PLCg1 inh. inhibition, % at 12.3 µM; in the data active = inhibition above about 11%
Of the large screens only hits and unclear results are named; the others gave an inactive call (follow-up assays come after a bar, where shown). Rule as the data show it, unless noted: active = inhibition above about 9.5%; inactive = the rest.

COCCSc1ccccc1C(=O)Nc1nncs1	PLCg1 inh 10 | PLCgamma1 ctr inactive | PLCbeta3 conf inactive
CCOc1ccc2nc(SCC(=O)NCc3ccc4c(c3)OCO4)[nH]c2c1	PLCg1 inh 13 | PLCgamma1 ctr inactive | PLCbeta3 conf inactive
O=S(=O)(CS(=O)(=O)c1ccc(Br)cc1)c1ccc(Br)cc1	PLCg1 inh 27 | PLCgamma1 ctr 21 | PLCbeta3 conf inactive
O=C(CSc1ncnc2scc(-c3ccccc3)c12)Nc1ccc(C(=O)O)cc1	none
C=CCN(c1ccccc1)S(=O)(=O)c1cccc(C(=O)OCC(=O)NCCOC)c1	none
CCS(=O)(=O)c1nc(S(=O)(=O)c2ccc(C)cc2)c(N2CCN(C)CC2)s1	PLCg1 inh 9.8 | PLCgamma1 ctr inactive | PLCbeta3 conf inactive
COc1ccc(NS(=O)(=O)c2ccc(S(=O)(=O)N3CCCC3)cc2)cc1Cl	PLCg1 inh 15 | PLCgamma1 ctr inactive | PLCbeta3 conf inactive
CCc1ccc(C(=O)NNC(=O)c2ccc(OCC(=O)N3CCOCC3)c(OC)c2)cc1	PLCg1 inh 13 | PLCgamma1 ctr inactive | PLCbeta3 conf inactive
COCC(=O)N(Cc1ccccc1)c1ccccc1C(=O)Nc1cc(OC)ccc1OC	none
Cc1cccc(N2CCN(S(=O)(=O)c3c(C(=O)N4CCCCC4)c(C)n(C)c3C)CC2)c1C	none
C=CCN1C(=O)c2[nH]nc(-c3ccccc3)c2C1c1ccc(C)cc1 (centres undefined)	none
COc1ccc(-n2c(C)nn(C)c2=O)cc1	PLCg1 inh 9.9 | PLCgamma1 ctr inactive | PLCbeta3 conf inactive
COc1ccc(CCC2=NCCN2C(CC(C)C)c2nc3ccccc3[nH]2)cc1 (centres undefined)	none
COc1ccc(CNC(=O)C(=O)NCC(c2ccco2)N2CCOCC2)cc1 (centres undefined)	PLCg1 inh 10 | PLCgamma1 ctr inactive | PLCbeta3 conf inactive
COc1cc(/C=C(\C#N)C(=O)Nc2ccc3c(c2)OCCO3)ccc1O	none
Cc1cc(C(F)F)n2nc(C(=O)Nc3ccc(S(=O)(=O)N4CCCCCC4)cc3)nc2n1	PLCg1 inh 9.9 | PLCgamma1 ctr inactive | PLCbeta3 conf inactive
O=C1C(Nc2ccc(O)cc2)=C/C(=N/S(=O)(=O)c2cccs2)c2ccccc21	PLCg1 inh 20 | PLCgamma1 ctr 29 | PLCbeta3 conf 11
CN(C)C(=O)CCc1nc(-c2ccc(C(C)(C)C)cc2)no1	PLCg1 inh 12 | PLCgamma1 ctr inactive | PLCbeta3 conf inactive
N#CC(=Cc1ccncc1)c1ccccc1	none
COc1ccc(-n2c(C)cc(=O)[nH]c2=O)cc1	none
Cc1ccccc1C1CCC2(CCC(=O)N2CC[C@@H](O)c2ccccc2)CC1 (some centres undefined)	none (no result: proKLK7 act)
CC(NCc1ccc(OCc2ccc(Cl)cc2)cc1)C(O)c1ccccc1 (centres undefined)	PLCg1 inh 19 | PLCgamma1 ctr inactive | PLCbeta3 conf inactive
O=c1[nH]c(C2CCN(S(=O)(=O)c3ccccc3)CC2)nc2c1nnn2Cc1ccc2c(c1)OCCO2	PLCg1 inh 10 | PLCgamma1 ctr inactive | PLCbeta3 conf inactive
CCOc1ccc(S(=O)(=O)N(C)c2ccc(OCC(=O)N3CCOCC3)cc2)cc1	PLCg1 inh 9.8 | PLCgamma1 ctr inactive | PLCbeta3 conf inactive
COc1ccc(Nc2cc(C)nc3nc(C)nn23)cc1Cl	PLCg1 inh 9.6 | PLCgamma1 ctr inactive | PLCbeta3 conf inactive
CCN(CC)CC(O)Cn1c2ccccc2c2ccccc21 (centres undefined)	PLCg1 inh 12 | PLCgamma1 ctr inactive | PLCbeta3 conf inactive
CCCCCCOc1ccc(C(=O)O)cc1C#N	PLCg1 inh 9.8 | PLCgamma1 ctr inactive | PLCbeta3 conf inactive
Cc1cc2ncn(S(=O)(=O)N3CCOCC3)c2cc1C	PLC-beta3 inh 14.2 | PLCgamma1 ctr inactive | PLCbeta3 conf inactive
COc1ccc(NCc2ccc([N+](=O)[O-])s2)cc1	none
COc1ccc(CN2C[C@H](COCc3ccccc3)Oc3cccc(F)c3S2(=O)=O)cc1	none
COc1ccc(NC(=O)CN(C)S(=O)(=O)c2ccc3c(c2)CCCN3C(C)=O)cc1	none
Cc1noc(C)c1-c1nnc(-c2ccc(C(F)(F)F)cc2)o1	PLCg1 inh 10 | PLCgamma1 ctr inactive | PLCbeta3 conf inactive
COCCCN1CCC2(CCC(c3ccccc3)CC2)C1=O (centres undefined)	none
Cc1ccc(Sc2nc3c(c(=O)[nH]c(=O)n3C)n2CCc2ccccc2)cc1	PLC-beta3 inh 13 | PLCgamma1 ctr inactive | PLCbeta3 conf inactive
COCC(=O)/C=C1\Sc2ccccc2N1C	none
COc1ccc(Cl)c(NC(=O)Nc2c(C)n(-c3ccccc3)c(=O)n2C)c1	none
CC1(C)CC(=O)C=C(c2ccc(OC(F)(F)F)cc2)C1	none
Cc1cc2oc(=O)cc(CN(C)Cc3ccccc3F)c2cc1Cl	none
COc1ccc(NC(=S)N(Cc2ccccn2)Cc2ccccc2Cl)cc1	none
CCn1c(C)nnc1SCC(=O)Nc1ccc2c(c1)OCCO2	PLCg1 inh 9.9 | PLCgamma1 ctr inactive | PLCbeta3 conf inactive
COc1ccc(N2CCN(Cc3nc4c(c(=O)n(C)c(=O)n4C)n3CCc3ccccc3)CC2)cc1	PLCg1 inh 13 | PLCgamma1 ctr inactive | PLCbeta3 conf inactive
O=C(C[C@H]1CC[C@H]2[C@@H](COC[C@@H](O)CN2C(=O)c2cnccn2)O1)NCc1ccc(Oc2ccccc2)cc1	PLC-beta3 inh 11 | PLCgamma1 ctr inactive | PLCbeta3 conf inactive
COc1cccc(CN(C)C(=O)c2cc(COc3c(F)cccc3F)on2)c1	none
Cc1c(-n2cc(C(=O)c3cc(F)ccc3O)cc(C#N)c2=O)c(=O)n(-c2ccccc2)n1C	none
CCOc1ccc(S(=O)(=O)N2CCC(C(=O)NCc3cccnc3)CC2)cc1	PLCg1 inh 12 | PLCgamma1 ctr inactive | PLCbeta3 conf inactive
O=[N+]([O-])c1ccc(OCCO)c(P(=O)(c2ccccc2)c2ccccc2)c1	none
COC(=O)[C@@H]1CCCN1C(=O)[C@@H](NC(=O)OC(C)(C)C)C(C)C	PLC-beta3 inh 14 | PLCgamma1 ctr inactive | PLCbeta3 conf inactive
CN(C)CCNC(=O)c1ccc(Sc2ccc(Br)cc2)c([N+](=O)[O-])c1	none
COc1ccc(-n2nc(C(=O)Nc3ccc4c(c3)OCO4)c3c4ccccc4n(C)c3c2=O)cc1	PLCg1 inh 12 | PLCgamma1 ctr inactive | PLCbeta3 conf inactive
